Assay results taken from PubChem BioAssay (NCI).
The panel holds about 83,000 compounds, 20% with a hit somewhere; the sample as a whole holds those more often.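 Step 1: grow cells in 96-well plates. Step 2: add test compound at a single concentration. Step 3: incubate 48 h. Step 4: record percent growth.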 Values without a mark were called inactive. The source made the active and inactive calls. Rule for the calls: active = growth percent below 10; inactive = the rest.

Tests used:
Assay in all cases: NCI-60 one-dose screen, 48 h (100 = growth as untreated, 0 = no growth, -100 = all killed)
Settings in all cases: 10 µM
SK-MEL-2 melanoma = test system: SK-MEL-2 melanoma
EKVX NSCLC = test system: EKVX NSCLC
SN12C renal = test system: SN12C renal
UO-31 renal = test system: UO-31 renal
TK-10 renal = test system: TK-10 renal
ACHN renal = test system: ACHN renal
CAKI-1 renal = test system: CAKI-1 renal
A498 renal = test system: A498 renal
CCRF-CEM leukemia = test system: CCRF-CEM leukemia
MOLT-4 leukemia = test system: MOLT-4 leukemia
SR leukemia = test system: SR leukemia
RPMI-8226 leukemia = test system: RPMI-8226 leukemia
OVCAR-8 ovarian = test system: OVCAR-8 ovarian
OVCAR-5 ovarian = test system: OVCAR-5 ovarian
OVCAR-4 ovarian = test system: OVCAR-4 ovarian
SK-OV-3 ovarian = test system: SK-OV-3 ovarian
IGROV1 ovarian = test system: IGROV1 ovarian
OVCAR-3 ovarian = test system: OVCAR-3 ovarian
HS 578T breast = test system: HS 578T breast
NCI/ADR-RES ovarian = test system: NCI/ADR-RES ovarian

Structure (SMILES) | growth (SK-MEL-2 melanoma) | growth (EKVX NSCLC) | growth (SN12C renal) | growth (UO-31 renal) | growth (TK-10 renal) | growth (ACHN renal) | growth (CAKI-1 renal) | growth (A498 renal) | growth (CCRF-CEM leukemia) | growth (MOLT-4 leukemia) | growth (SR leukemia) | growth (RPMI-8226 leukemia) | growth (OVCAR-8 ovarian) | growth (OVCAR-5 ovarian) | growth (OVCAR-4 ovarian) | growth (SK-OV-3 ovarian) | growth (IGROV1 ovarian) | growth (OVCAR-3 ovarian) | growth (HS 578T breast) | growth (NCI/ADR-RES ovarian)
O=C(Nc1cc(Cl)cc2c1-c1ccc(Cl)cc1C2O)C(Cl)Cl (stereo not drawn) | 110% | 69% | 82.2% | 74% | 118% | 61.9% | 67.5% | 74.4% | 69.1% | 78.8% | 82.3% | 65% | 86.5% | 94.8% | 62.9% | 102% | 73.2% | 97.3% | 78.8% | 83.5%
COc1ccc(NC(=O)C2CC3C=CC2C3)c([N+](=O)[O-])c1 (stereo not drawn) | 104% | 101% | 91.6% | 92.4% | 109% | 98.4% | 92.6% | 103% | 95.6% | 86.8% | 85.4% | 104% | 101% | 96.5% | 92.7% | 102% | 108% | 99.4% | 95.4% | 97.6%
O=C(CSc1nccc(Nc2cccc3ccccc23)n1)c1ccc(Cl)cc1 | 102% | 76.9% | 82.6% | 49.8% | 112% | 91.7% | 60.3% | 105% | 83.1% | 88.1% | 90.9% | 80% | 92.3% | 87.4% | 98.7% | 86.4% | 69% | 99.5% | 99.7% | 93.7%
CC(=O)Nc1ccc2c(c1)C(=O)c1cccc(C(=O)O)c1-2 | 115% | 107% | 109% | 111% | 116% | 105% | 94.9% | 120% | 103% | 107% | 123% | 105% | 106% | 103% | 108% | 108% | 135% | 118% | 109% | 107%
NC(=O)c1cccc(-n2ccc3cc(NC(=O)Nc4ccc(Cl)c(C(F)(F)F)c4)ccc32)n1 | 97.2% | 57.7% | 73.4% | 77.3% | 83.7% | 71.3% | 61% | 56.9% | 62.5% | 52% | 91.1% | 70.5% | 72.1% | 93.1% | 77.6% | 94.8% | 74.5% | 94.7% | 46.5% | 82%
CC[C@@H]1NC(=O)[C@H]([C@H](O)[C@H](C)C/C=C/c2ccc(CN3C(=O)CCCC3=O)cc2)N(C)C(=O)[C@H](C(C)C)N(C)C(=O)[C@H](CC(C)C)N(C)C(=O)[C@H](CC(C)C)N(C)C(=O)[C@@H](C)NC(=O)[C@H](C)NC(=O)[C@H](CC(C)C)N(C)C(=O)[C@H](C(C)C)NC(=O)[C@H](CC(C)C)N(C)C(=O)CN(C)C1=O | 38.2% | 37.4% | 71.1% | 49.7% | 39.8% | 40.3% | 77.3% | 4.54% (active) | 11.6% | 21.8% | -2.59% (active) | 9.26% (active) | 68.4% | 83.8% | 53.9% | 74.9% | 58.2% | 54.4% | 73.9% | 
COc1ccc(/C(C#N)=C/c2ccccc2OC)cc1 | 15.9% | 64.6% | 47.3% | 52.2% | 53% | 44.1% | 39% | 25.6% | 16.2% | 21.3% | 34.7% | 52.3% | 53.5% | 55.5% | 89.9% | 33.2% | 31.9% | 25.8% | 47.8% | -0.0917% (active)
O=S(=O)(Oc1ccc(-c2ccc3sccc3c2)cc1)c1ccc(F)cc1 | 114% | 91.5% | 96.5% | 92.2% | 93.7% | 107% | 82.7% | 95.3% | 86.1% | 89.4% | 86.3% | 96.4% | 106% | 102% | 100% | 107% | 104% | 110% | 112% | 95.8%
O=C1/C=C/[C@@H](O)[C@@H]2C[C@@H](O)C[C@H]2/C=C/CCC[C@H](C(F)(F)F)O1 | -18.3% (active) | 10.3% | 4.4% (active) | -6.75% (active) | -21% (active) | 3.63% (active) | 4.59% (active) | -18.2% (active) | 1.24% (active) | -0.315% (active) | -5.34% (active) | -23.8% (active) | 2.07% (active) | 16.2% | 28.5% | 57.8% | 19.4% | -28% (active) | 38.5% | -9.43% (active)
Cc1ccc(S(=O)(=O)N/N=C2\CCCc3ccccc32)cc1 | 103% | 93.6% | 112% | 88.1% | 119% | 94.9% | 89.8% | 91.8% | 91.8% | 101% | 110% | 94.3% | 95.2% | 90% | 95.8% | 111% | 113% | 113% | 95% | 96.7%
Cc1ccc2nc(Cl)c(-c3nc4ccccc4o3)cc2c1 | 94.2% | 88.1% | 104% | 62.9% | 115% | 76% | 105% | 75.6% | 98.1% | 81.4% | 88.6% | 97.8% | 99.4% | 97.8% | 99.3% | 104% | 79.2% | 98.3% | 98.6% | 89.4%
CCCC1(CN2c3ccccc3Sc3ccc(Cl)cc32)CCN(CC)C1 (stereo not drawn) | -3.45% (active) | -12.8% (active) | 23.1% | -1.01% (active) | -56.6% (active) | 0.109% (active) | -14.2% (active) | 8.05% (active) | -11.2% (active) | -27.9% (active) | -50.1% (active) | -43.2% (active) | -41.2% (active) | 8.89% (active) | 28.3% | 21.7% | -42.7% (active) | 2.48% (active) | -22.8% (active) | 31.4%
COc1cc(/C=C/c2cc(/C=C/c3ccc(O)c(OC)c3)nc(N)n2)ccc1O | -21% (active) | 22.2% | 22.1% | 3.16% (active) | 21.4% | 13.5% | 19.2% | -56.9% (active) | 1.68% (active) | 4.17% (active) | -7.94% (active) | 2.88% (active) | 9.33% (active) | 5.83% (active) | 18.3% | -17.4% (active) | 3.42% (active) | -7.57% (active) | -0.999% (active) | 
C/C=C/C1=CN2C(=O)c3cc(OC4OC(C)C(NC)C(C)(O)C4O)c(C)c(O)c3N=C[C@@H]2C1 (stereo partly drawn) | 17.9% | -3.19% (active) | 1.37% (active) | -44.5% (active) | 16.2% | 3.15% (active) | 9.27% (active) | -83.1% (active) | 1.22% (active) | 2.33% (active) | 0.588% (active) | 7.45% (active) | 9.18% (active) | -1.31% (active) | 6.69% (active) | 1.76% (active) | -22.7% (active) | -4.33% (active) | -11.6% (active) | -6.18% (active)
CCOc1ccccc1/C=N\N=C\c1ccccc1O | 100% | 91.5% | 93.5% | 52% | 121% | 100% | 92.9% | 91.2% | 71.6% | 72.5% | 80.6% | 100% | 107% | 120% | 112% | 95.7% | 95.8% | 88.9% | 110% | 99.9%
Oc1ccc(/C=N/N=C2c3ccccc3-c3ccccc32)c(O)c1 | 80.9% | 78.4% | 56.1% | 56.1% | 108% | 70.1% | 66.8% | 95.6% | 60.4% | 77.9% | 54% | 72.8% | 84.5% | 77.1% | 60.4% | 84.7% | 71.2% | 83.5% | 93.7% | 72.9%
